The values below come from the supplement of paper PMC13380429.

The assay has as its system Vero E6 infected with SARS-CoV-2. In words: inhibition of SARS-CoV-2 cytopathic effect; higher = more antiviral protection, active = above 15. To be noted: 48 h. A general note: Damage to the host cells serves as the signal in cytopathic effect assays.

SMILES strings stand for the structures. Values without a mark were called inactive.

On to `CN1CCCN(C(c2ccccc2)c2ccc(Cl)cc2)CC1` (stereo not given) [homochlorcyclizine], for which the “inhibition of SARS-CoV-2 cytopathic effect” value (“inhibition” for short) by setting is: (1 nM) 2.1%; (8.33 nM) 1.84%; (100 nM) 1.43%; (833.33 nM) -2.39%; (10000 nM) -1.32%.
The corresponding values for `C/C(=N\NC(=O)[C@@H]1C(=O)NC[C@H]1c1ccccc1)c1cccc(Br)c1` are -1.05%, 1.12%, 1.69%, -2.01% and -2.3%.
In the case of `COC1CCN(C(=O)c2cc(Cc3n[nH]c(=O)c4ccccc34)ccc2F)CC1`, the “inhibition” value is, setting by setting: (1 nM) -0.72%; (8.33 nM) 7.33%; (100 nM) 4.58%; (833.33 nM) 3.41%; (10000 nM) 4.58%.
Consider `CCn1c2ccccc2c2cc(CNC)ccc21`, for which the “inhibition” value is 4.22% (1 nM); 4.54% (8.33 nM); -0.29% (100 nM); -0.75% (833.33 nM); -3.22% (10000 nM).
`O=C(CCCN1CC=C(n2c(=O)[nH]c3ccccc32)CC1)c1ccc(F)cc1` [droperidol]: the “inhibition” value is -0.89% (1 nM); 3.34% (8.33 nM); 0.3% (100 nM); -0.44% (833.33 nM); -2% (10000 nM).
The corresponding values for `CC(C)C(=O)c1c(C(C)C)nn2ccccc12` [ibudilast] are 2.15%, 6.68%, 5.43%, 7.59% and 2.39%.
The corresponding values for `CCCNC(C)C(=O)Nc1c(C)csc1C(=O)OC` (stereo not given) [articaine] are -0.23%, 0.85%, 0.42%, 4.27% and -2.09%.
The corresponding values for `C#CC[C@H](c1nc2cc(Cl)ccc2c(=O)n1Nc1ccccc1)N(CCCN)C(=O)c1cccc(Cl)c1F` are -0.8%, -0.99%, 0.22%, 1.38% and -9.07%.
Take `c1ccc(C(NCc2cccnc2)(c2ccccc2)c2ccccc2)cc1`: the “inhibition” value (1 nM) was 1.69%; the “inhibition” value (8.33 nM) is 4.02%; the “inhibition” value (100 nM) is 1%; the “inhibition” value (833.33 nM) is 1.58%; the “inhibition” value (10000 nM) is 2.26%.
The corresponding values for `COc1ccc(CC2NCCc3c2[nH]c2ccc(C)cc32)c(Cl)c1OC` (stereo not given) are 0.04%, 1.87%, 6.67%, -1.77% and -7.05%.
The corresponding values for `COc1ccc([C@@H]2CC(=O)c3c(O)cc(O[C@@H]4O[C@H](CO[C@@H]5O[C@@H](C)[C@H](O)[C@@H](O)[C@H]5O)[C@@H](O)[C@H](O)[C@H]4O)cc3O2)cc1O` [hesperidin] are 1.23%, 2.76%, 0.86%, 0.15% and 1.25%.
The corresponding values for `Cc1c(C(N)=O)cc([N+](=O)[O-])cc1[N+](=O)[O-]` [dinitolmide] are -1.43%, 2.03%, 1.29%, -2.22% and -3.59%.
Turning to `O=C(NOCC1CC1)c1ccc(F)c(F)c1Nc1ccc(I)cc1Cl`, the “inhibition” value reads like this: (1 nM) -1.59%; (8.33 nM) -0.84%; (100 nM) -7.28%; (833.33 nM) -6.38%; (10000 nM) -13.8%.
The corresponding values for `c1ccc2c(CCNc3ccc(Nc4ccncc4)cc3)c[nH]c2c1` [serdemetan] are -2.3%, -1.01%, -2.55%, -0.64% and 22.1% (active).
The corresponding values for `C[C@@H]1CC[C@H]2C(C)(C)[C@H]3C[C@@]12CC[C@@]3(C)O` [cedrol] are -1.18%, -3.1%, -1.28%, -1.1% and -1.09%.
The corresponding values for `CCOC1O[C@H]([C@@H](COCc2ccccc2)OCc2ccccc2)[C@H](OCc2ccccc2)[C@H]1O` (stereo not given in full) [tribenoside] are -7.21%, -1.54%, -0.86%, 0.08% and 1.9%.
In the case of `COc1ccc(-c2nc(-c3ccc(-c4cccc(Cl)c4)o3)[nH]c2-c2ccc(OC)cc2)cc1` [neurodazine], the “inhibition” value reads like this: (1 nM) 0.83%; (8.33 nM) -0.31%; (100 nM) 4.87%; (833.33 nM) 5.51%; (10000 nM) 1.25%.
The corresponding values for `CCCC[C@H](NC(=O)[C@@H]1[C@@H]2[C@H](CN1C(=O)[C@@H](NC(=O)NC1(CS(=O)(=O)C(C)(C)C)CCCCC1)C(C)(C)C)C2(C)C)C(=O)C(=O)NC1CC1` [narlaprevir] are 0.96%, 1.32%, 0.06%, 3.2% and 0.24%.
